Screening data (PubChem BioAssay)
Hits are enriched below; roughly 2.4% of the tested compounds scored in any of these assays.
PLCb3 inh: human PLC-beta3 inhibitors, primary screen, biochemical, fluorescence; 1-phosphatidylinositol 4,5-bisphosphate phosphodiesterase beta-3 (Homo sapiens), Q01970; AID 720704, 2013; actives 0.18% (n = 370,000); Purified PLC-beta3, fluorogenic substrate; inhibition, % at 12.2 µM; in the data active = inhibition above about 11%
LEDGF integ inh: blockers of LEDGF/p75-dependent integrase strand transfer – biochemical, TR-FRET, high throughput, primary screen. AID 743269, 2014. inhibition, % at 3.7 µM. actives 0.64% (n = 370,000). TR-FRET IN-LEDGF/p75 DNA integration, Eu/Cy5;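 active = inhibition above the screen-wide mean plus 3 SD, cut at about 13% in these data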;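 also: signal is the Cy5 over europium emission ratio at 671 and 618 nm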
PLCg1 inh: PLC-gamma1 enzyme inhibitors, primary screen, biochemical, fluorescence, purified enzyme; 1-phosphatidylinositol 4,5-bisphosphate phosphodiesterase gamma-1 (Homo sapiens), P19174; fluorogenic substrate; inhibition, % at 12.2 µM; actives 0.84% (n = 370,000); AID 720700, 2013; in the data active = inhibition above about 9.5%
UHRF1 MBD2 ctr: UHRF1 methylated DNA binding inhibitors, primary screen, counter-screen for MBD2 inhibitor project, biochemical, TR-FRET, human UHRF1, single concentration | UHRF1 binding to methylated oligo | inhibition, % at 4.4 µM | actives 0.75% (n = 370,000) | AID 687016, 2013; in the data active = inhibition above about 21%;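 also: UHRF1 SRA domain binding a hemimethylated CpG hairpin DNA probe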
MBD2 inh: inhibitors of MBD2 binding to methylated DNA, primary screen, biochemical, TR-FRET, DNA-binding domain, human; inhibition, % at 4.4 µM; MBD2 binding to methylated oligonucleotide; Methyl-CpG-binding domain protein 2 (Homo sapiens), Q9UBB5; actives 0.31% (n = 370,000); AID 686964, 2013; in the data active = inhibition above about 13%
Target sequence (Q9UBB5 whole entry, looked up, the tested form may be a part): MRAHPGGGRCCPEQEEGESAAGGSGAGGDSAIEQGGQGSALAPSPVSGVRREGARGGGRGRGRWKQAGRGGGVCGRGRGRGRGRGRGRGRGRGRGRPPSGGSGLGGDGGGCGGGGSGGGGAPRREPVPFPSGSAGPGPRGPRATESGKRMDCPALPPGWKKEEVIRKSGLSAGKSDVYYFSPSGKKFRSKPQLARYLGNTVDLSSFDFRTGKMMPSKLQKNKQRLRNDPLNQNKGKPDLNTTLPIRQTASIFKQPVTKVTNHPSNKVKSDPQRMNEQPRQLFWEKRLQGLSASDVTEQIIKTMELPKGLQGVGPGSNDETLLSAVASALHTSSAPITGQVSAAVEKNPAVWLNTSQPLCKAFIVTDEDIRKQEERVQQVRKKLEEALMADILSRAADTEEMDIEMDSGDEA
Of the large screens only hits and unclear results are named; the others gave an inactive call.

O=C(Nc1ccccc1)c1cc(C2CCCCN2C(=O)c2ccc3c(c2)CCO3)on1 (stereo not drawn)	none
CC(C)C[C@@H]1COc2cc(NC3CC3)ccc2S(=O)(=O)N1	UHRF1 MBD2 ctr 21
O=C(c1cccs1)N1CCN(Cc2ccccn2)CC1	UHRF1 MBD2 ctr 24
O=C(O)CC(C(=O)O)N1C(=O)/C(=C/c2ccc(-c3nc4ccccc4s3)o2)SC1=S (stereo not drawn)	LEDGF integ inh 53.2, UHRF1 MBD2 ctr 79.1, MBD2 inh 34.4
CC1CC(C)CN(C(=O)COC(=O)c2cccc(S(=O)(=O)N(C)c3ccccc3)c2)C1 (stereo not drawn)	none
CNc1ccc(C=C2C=Cc3ccccc32)cc1	PLCg1 inh 11
CCOC(=O)[C@@]12CN(C(=O)OC(C)(C)C)CC=C1N(Cc1ccc(OC)cc1)C(=O)[C@H]2CC(=O)NCCCCc1ccccc1	none
COc1cccc(S(=O)(=O)Nc2ccc(C(O)(C(F)(F)F)C(F)(F)F)cc2)c1	none
O=C(O)CCCN1C(=O)/C(=C\c2ccc(-c3nc4ccccc4s3)o2)SC1=S	none
Clc1ccc(-c2nnc(SCc3cccc4ccccc34)n2Cc2ccco2)cc1	none
CCC1=NN2C(=N)/C(=C\c3cccn3-c3ccc(C)cc3C)C(=O)N=C2S1	UHRF1 MBD2 ctr 30.0
Cc1cc(C)nc(N2CCC(C(=O)N(C)CCc3ccccc3)CC2)n1	none
CCCn1c2ccc(C)cc2c2nnc(SCCN3CCOCC3)nc21	none
CCS(=O)(=O)c1ccc2oc(SCC(=O)NCCc3ccc(OC)cc3)nc2c1	UHRF1 MBD2 ctr 29
Cn1c(-c2ccc3c(c2)OCO3)cnc1NCc1ccccc1Cl	UHRF1 MBD2 ctr 48
O=[N+]([O-])c1c(Nc2ccccc2)ccc2nonc12	none
COc1cc(C(=O)OCC(=O)Nc2c(C)n(C)n(-c3ccccc3)c2=O)c([N+](=O)[O-])cc1OC	UHRF1 MBD2 ctr 32
NC1=CC(=O)C(=O)c2ccccc21	none
O=C(OCC#CCSc1nnc(-c2c[nH]c3ccccc23)o1)c1ccc(F)cc1	none
Cc1ccccc1CN1CCCCC(NC(=O)c2ccccc2C)C1=O (stereo not drawn)	none
CCCCCCn1c(=O)[nH]c2nc3cc(N)c(C)cc3nc2c1=O	none
CC(=O)c1cccc(NC(=O)c2ccccc2N(C)S(=O)(=O)c2ccc(C)cc2)c1	none
CCCCOCCCNC(=O)C[C@H]1C(=O)N(Cc2ccc(OC)cc2)C2=CCCC[C@@]21C(=O)OCC	none
O=C(O)c1ccccc1CC(CCc1ccccc1)C(=O)O (stereo not drawn)	UHRF1 MBD2 ctr 21
CCOC(=O)Nc1n[nH]c(NC(=O)OCC)c1[N+](=O)[O-]	none
Cc1ccc(OCc2nnc(SCC(=O)c3ccc4ccccc4c3)n2-c2ccc(Cl)cc2)cc1	none
COc1ccc(N(CC(=O)NC2CC3CCC2C3)S(=O)(=O)c2ccccc2)cc1OC (stereo not drawn)	none
CC(C)c1csc(CN2CCC(CO)(Cc3cccc(F)c3)CC2)n1	UHRF1 MBD2 ctr 59
COC(=O)[C@]12C[C@H](CC(=O)NCc3ccc(C)o3)C(=O)N(CCc3ccc(OC)c(OC)c3)C1=C[C@H](C(C)C)O[C@@H]2C1CC1	none
O=C(N/N=C/c1ccc(F)cc1)c1ccccc1	UHRF1 MBD2 ctr 27
COC(=O)[C@]12C[C@H](CC(=O)NCc3cccs3)C(=O)N(CCC3=CCCCC3)C1=C[C@H](C(C)C)O[C@@H]2C1CC1	none
Cc1c(Cl)c([N+](=O)[O-])nn1CCCC(=O)N1CCN(c2ccccc2)CC1	UHRF1 MBD2 ctr 31.2
Cc1cc(C)c(C)c(S(=O)(=O)N2CCN(C)CC2)c1C	UHRF1 MBD2 ctr 39
CCC(=O)c1ccc(OCc2ccc(C(=O)c3ccccc3)cc2)cc1	UHRF1 MBD2 ctr 22.5
CCC[C@H]1[C@@H](OC(=O)NC(CC)CC)CC[C@@]23CCCN2C(=O)CCC[C@@H]13	UHRF1 MBD2 ctr 78.3
Cc1ccc2cc(CN(CC3CCCO3)S(=O)(=O)c3ccccc3)c3nnnn3c2c1 (stereo not drawn)	UHRF1 MBD2 ctr 21
COc1ccc2c(/C=N/Nc3ccc(C(=O)O)cc3)c[nH]c2c1	none
COCc1c(C(N)=O)nnn1-c1nonc1N	UHRF1 MBD2 ctr 32
COc1ccc(S(=O)(=O)Nc2ccc(O)c3ccccc23)cc1	LEDGF integ inh 27.1
C[C@@]12CCC=C[C@H]1[C@H](c1ccc3ccccc3c1)N(Cc1ccccc1)C2=O	UHRF1 MBD2 ctr 38.5
CCOc1cc(NCCN2CCOCC2)c([N+](=O)[O-])cc1OCC	UHRF1 MBD2 ctr 24
O=C(O[C@H]1CC[C@@]23CCCN2C(=O)CCC[C@H]3C1)N1CCCC1	none
COC(=O)c1n[nH]nc1-c1ccccc1	UHRF1 MBD2 ctr 22
C/C(=N\NC(=O)c1cc(O)ccc1O)c1cccc(NC(=O)c2cccc(Cl)c2)c1	LEDGF integ inh 54.7
C[C@H]1[C@@H](OC(=O)N2CCOCC2)CC[C@@]23CCCN2C(=O)CCC[C@@H]13	none
CC(=O)N1CCc2cc(S(=O)(=O)NC3CCN(C(=O)OCc4ccccc4)CC3)ccc21	none
CCCCn1c(NC(C)CC)nc2c1c(=O)[nH]c(=O)n2C (stereo not drawn)	UHRF1 MBD2 ctr 98
COC(=O)[C@]12C[C@H](CC(=O)N3CCN(C(=O)c4ccco4)CC3)C(=O)N(CCC3=CCCCC3)C1=C[C@H](C(C)C)O[C@@H]2C1CC1	none
O=C(Cc1ccc(Cl)cc1Cl)NCc1cccnc1	UHRF1 MBD2 ctr 21
COc1ccc(S(=O)(=O)N2CCCC2C(=O)Nc2ccc(C)cc2)cc1 (stereo not drawn)	none
CC(C)C[C@H]1COc2cc(NCCO)ccc2S(=O)(=O)N1	none
C[C@@H]1CN([C@H](C)CO)C(=O)c2cc(Br)cnc2O[C@H]1CN(C)C(=O)c1ccccc1	PLCg1 inh 10.9
Cc1ccc(CNC(=O)CCn2nc(-c3ccc(Cl)cc3)ccc2=O)cc1	none
O=[N+]([O-])c1ccc2c(c1)ncn2CCc1ccccc1	UHRF1 MBD2 ctr 26
O=C(Cn1cc(COc2ccc(C(=O)c3ccccc3)cc2)nn1)c1ccc(O)cc1	UHRF1 MBD2 ctr 22.4
C/C(=N\NC(=O)CSc1nnc(-c2ccccc2)n1-c1ccc(C)cc1)c1ccc(-c2ccccc2)cc1	none
CN1CCN(CC(=O)Nc2ccc(S(=O)(=O)N(C)C)cc2)CC1	UHRF1 MBD2 ctr 21.7
CC(C)n1nc(C(=O)Nc2nc3ccccc3[nH]2)c2ccccc2c1=O	UHRF1 MBD2 ctr 98.2
CC(=O)N1CC2(CC(c3ccccc3F)=NO2)CN1c1ccc(Cl)cc1 (stereo not drawn)	UHRF1 MBD2 ctr 21.9
